Pf Dd2 inh – blocks in vitro growth of P. falciparum Dd2; P. falciparum Dd2 growth, SYBR Green, 72 h; Potency, µM (series often up to 28.9 µM), actives largely listed as inhibitors; 4.3% of 120,000 active; active means well fitted inhibition curve with a large enough effect; further: nearly all actives have a fitted effect of over 65% in size
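Infected erythrocytes (Dd2, 0.3% parasitemia, 2.5% hematocrit final) are added to compound in RPMI-1640/Albumax II medium, grown 72 h at 37C in low oxygen, then lysed with saponin/Triton-X containing SYBR Green and read by fluorescence.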
Each line names hits and unclear results; the compound was inactive in the other large screens. Many of the other results were omitted from the sample, so hits are more common in it than they were.

CCc1cccc(OCC(=O)Nc2ccc(S(=O)(=O)Nc3ncccn3)cc2)c1	none
COc1ccc(CN2CC(CNc3ccccc3)C3(C2)CN(c2ccccc2)C3)cc1O (stereo not drawn)	Pf Dd2 inh 3.55µM
CCOc1cc(=O)n2c(c1C(=O)Nc1ccc(F)c(Cl)c1)CCCC2	none
COc1ccc(-c2nc3scc(CCNC(=O)c4cc(OC)cc(OC)c4)n3n2)cc1	Pf Dd2 inh 7.1µM
COc1ccc(CC(=O)NCc2ccc3c(c2)CCN3C(=O)c2ccc(Cl)cc2)cc1OC	none
Cc1ccc2oc(=O)c3cnn(CC(=O)N4CCN(c5cccc(C(F)(F)F)c5)CC4)c3c2c1	none
CCCN1C(=O)c2[nH]nc(-c3ccc(OC)cc3)c2C1c1ccccn1 (stereo not drawn)	none
CC1CCC2(CC1)NC(=O)N(CC(=O)NC(C)(C)C)C2=O (stereo not drawn)	none
CCn1cc(S(=O)(=O)N(C)C2CCc3nn(C)c(=O)n3CC2)cn1 (stereo not drawn)	none
COc1ccc(C(=O)N2CCC3(CC2)CC(O)CCO3)c(C)c1 (stereo not drawn)	none
CNC(=O)[C@@H](c1ccc(OC)cc1)N1CCC[C@H]1C(=O)NCC1CCCCC1	none
CC(=O)N[C@H]1CC[C@]2(C)CC[C@@H](C(C)C(=O)NC3CCCC3)[C@H](O)[C@H]2[C@@H]1C (stereo partly drawn)	none
C[C@]1(O)CCN(C(=O)c2ccc(-c3cnco3)cc2)C[C@@H]1O	none
COc1ccccc1CC(=O)N1CCC2(CC1)NC(=O)N(Cc1ccc(F)cc1)C2=O	none
CC1(c2ccccc2)N(Cc2ccccc2C#N)C(=O)OC12CCN(C(=O)Cc1cccc(F)c1)CC2 (stereo not drawn)	Pf Dd2 inh 11.2µM
CCc1ccc(-c2nc3c(c(SCc4ccccc4F)n2)Cc2c(CO)cnc(C)c2O3)cc1	none
O=C(c1ccccc1F)N1CCC2(CC1)N=C(c1ccc(Cl)cc1)NO2	none
CCOCCn1c(=O)[nH]c2cc(C(=O)NCCc3scnc3C)ccc21	none
CN1CCC(N2CCC(N3C(=O)C4(CCCCC4)C3c3ccncc3)CC2)CC1 (stereo not drawn)	none
CCOC(=O)C[C@@H]1C[C@@H](C(C)C)[C@H](CNC(=O)c2ccc(C#N)cc2)C=C1C	none
C[S+](=O)([O-])N1Cc2ccccc2CC2(CCCN(Cc3ccccn3)C2)C1 (stereo not drawn)	none
C[C@@H]1C(=O)O[C@H]2[C@H]1CC[C@@]1(C)Cc3sc(NC(=O)COc4ccccc4)nc3[C@@H](C)[C@H]21	Pf Dd2 inh 7.1µM
Cn1cc(CN2C[C@@H]3C[C@H](C2)c2ccc(NC(=O)COc4ccccc4)c(=O)n2C3)c2ccccc21	none
OCC1CN(c2ncccn2)CC12CCN(C1CCSCC1)CC2 (stereo not drawn)	none
CC(=O)c1ccc(NC(=O)c2nc(-c3ccccc3)n(-c3ccc(Cl)cc3)n2)cc1	none
COc1ccc(C(=O)NCC(c2ccc3c(c2)OCO3)N2CCOCC2)cc1 (stereo not drawn)	none
Cc1ccc2nc3n(c2c1)[C@@H](CNCc1ccc(C#N)cc1)COC3	none
CCc1nc(C)c(C(=O)N2C[C@H]3CC[C@@H]2CN(C(=O)c2ccccc2)C3)s1	none
O=C(NCc1nnc2ccc(-c3ccccc3)nn12)c1ccccc1F	none
COCCCn1c(C)cnc1C1CCN(C(=O)COc2ccccc2)C1 (stereo not drawn)	none
NC(=O)[C@@H](Cc1ccccc1)NC(=O)[C@@]1(O)C[C@@H](O)[C@H](O)[C@@H](NC(=O)c2cccnc2)C1	none
O=c1[nH]c(C2CCCN(CC3CCCC3)C2)nc2ccc(F)cc12 (stereo not drawn)	Pf Dd2 inh 2.24µM
CC(C)NC(=O)N1CCCCCCNC(=O)[C@@H]2CCCC[C@@H]21	none
COc1cccc2cc(-c3nnc(-c4ccc(Cl)cc4)o3)c(=O)oc12	none
COc1cccc(NC(=O)Cn2c(C)cc3nc4n(c(=O)c32)CCCCC4)c1	none
Cc1ccc(C(C)NC(=O)CNC23CC4CC(CC(C4)C2)C3)cc1 (stereo not drawn)	Pf Dd2 inh 6.31µM
NC(=O)c1ccccc1OCC(=O)N1CC(CNc2ccccc2)C2(C1)CN(c1ccccc1)C2 (stereo not drawn)	none
Cc1ccccc1OCC(=O)Nc1ccc(-c2nc3ccccc3o2)cc1	none
O=C(NCC1CCCCC1)C1CCN(C(=O)c2ncn3c2COC(c2ccc(Cl)cc2)C3)CC1 (stereo not drawn)	none
COc1nc2nc(CCc3ccccc3)n(C)c2cc1-c1ccncc1	none
Oc1ccccc1-c1cnc2n[nH]c(-c3ccc4c(c3)OCO4)c2n1	Pf Dd2 inh 11.2µM
COc1ccc(C2(C(=O)NCC(=O)N3CCCCCNC(=O)CC3c3ccccc3)CC2)cc1 (stereo not drawn)	none
O=C1NC(=O)[C@@H]2CN(C(=O)c3coc(COc4ccc5c(c4)OCO5)n3)C[C@H]12	none
N#Cc1ccc(C(=O)Nc2ccc3n(c2=O)C[C@H]2C[C@@H]3CN(C(=O)c3ccccn3)C2)cc1	none
COc1cc2c(cc1OC)C(COc1ccccc1OC)N(C(=O)c1ccc(S(=O)(=O)N3CCCC3)cc1)CC2 (stereo not drawn)	Pf Dd2 inh 11.2µM
O=C(CC1CCCN(c2cnn(CC3CC3)c(=O)c2)C1)NCCc1c[nH]c2ccccc12 (stereo not drawn)	none
COc1ccc(-c2cc([C@H]3CN4CC[C@H]3C[C@@H]4CNC(=O)N3CCOCC3)nc(C)n2)cc1OC	none
CCc1noc(CN2CCC3(CC2)CN(CCc2ccccc2)C(=O)O3)n1	none
COc1ccc(-c2nc(C3CC3)nc3c2CCN(Cc2cncs2)CC3)cc1	Pf Dd2 inh 10µM
CCOC(=O)N1CCc2c(sc(NCc3ccc(N(CC)CC)cc3)c2C(=O)Nc2cc(OC)ccc2OC)C1	Pf Dd2 inh 7.9µM
COCCn1nc2n(c1=O)CCN(C(=O)c1cc(F)ccc1F)CC2	none
CN(CC1CCCO1)c1ccc(C(=O)N2CCC(N3CCOCC3)CC2)cn1 (stereo not drawn)	none
CC(C)c1ccc(-c2noc(SCC(=O)N(C)c3ccc(F)cc3)n2)cc1	Pf Dd2 inh 0.794µM
Cc1cc(C)cc(NC(=O)Cn2nc3n(c2=O)CCCCC3)c1	none
Cn1cc(-c2cc(=O)c3ccnc(NC4CCOCC4)c3o2)cn1	none
COc1ccc(CNC(=O)C[C@@H]2C[C@@H](C(C)C)[C@H](CNC(C)=O)C=C2C)cc1	none
Cc1ccccc1C(=O)N1C[C@@H](F)C[C@H]1C(=O)N1CCCCC1	none
Cc1cc(C(F)(F)F)nn1CCNC(=O)[C@H]1CCC[C@H](O)C1	none
O=C(c1ccco1)N(Cc1cccnc1)c1nc2c(F)cccc2s1	none
CN(C)Cc1ccc(C(=O)N[C@@H]2COCC[C@@H]2OCC(=O)O)o1	none
O=[S+]1([O-])NCC2(CCN(Cc3ccccc3)C2)Nc2ccccc21 (stereo not drawn)	none
COc1ccc(Cl)cc1NC(=O)N1CCC(OC2CCN(S(C)(=O)=O)CC2)CC1	none
CCc1ccc(-n2nc(C)c3c(C(=O)N4CCN(c5ccccc5)CC4)cc(C)nc32)cc1	none
Cc1nc2c(c(-c3ccc(O)cc3)n1)CN(Cc1ccc(F)cc1)CCC2	none
O=C(CC1CCCC1)N1CCC(c2noc(-c3ccncc3)n2)C1 (stereo not drawn)	none
Fc1cccc(CN2CCC(Cc3nc(-c4ccccc4)n[nH]3)C2)c1 (stereo not drawn)	Pf Dd2 inh 3.5µM
CC(C)C1CN(C(=O)c2ccc(F)cn2)CCC(=O)N1Cc1ccc(F)cc1 (stereo not drawn)	none
O=S(=O)(c1ccc(F)cc1)N1CCC(OC2CCN(Cc3ccccc3)CC2)CC1	none
CC1CCN(C(=O)[C@@H](C)C2CC[C@@]3(C)CC[C@H](NC(=O)c4cnccn4)[C@@H](C)[C@@H]3[C@H]2O)CC1 (stereo partly drawn)	none
COCCNC(=O)[C@H]1C[C@H](Oc2cccnc2)CN1C(=O)Cc1cccc(C)c1	none
COc1cccc(-c2noc(-c3ccc(N4CCCC(CO)C4)nc3)n2)c1OC (stereo not drawn)	none
CCC(=O)Nc1sc2c(c1C(=O)Nc1ccc(OC)cc1)CCC(C(C)(C)C)C2 (stereo not drawn)	none
COc1ccc(-n2nc3c(N4CCCC(C(=O)NCCc5ccc(C)cc5)C4)nnc(C)c3c2C)cc1 (stereo not drawn)	Pf Dd2 inh 8.9µM
Cc1noc(-c2ccn3c(CNC(=O)c4ccccc4Cl)nnc3c2)n1	Pf Dd2 inh 0.28µM
COc1ccc(-c2nc(-c3ccccc3)c(-c3ccc(F)cc3)[nH]2)c(OC)c1C	Pf Dd2 inh 11µM
Cc1nc2c(c(-c3ccc(O)cc3)n1)CN(Cc1ccc(C(F)(F)F)cc1)CC2	none
CC(C)N1CCN(C(=O)CCC2CCN(S(=O)(=O)c3ccccc3)CC2)CC1	none
